Screens as filed in PubChem.
Mtb FBA inh = Mtb FBA enzyme inhibitors, primary screen, biochemical, fluorescence, strain H37Rv | Fructose-bisphosphate aldolase (Mycobacterium tuberculosis (strain ATCC 25618 / H37Rv)), … | purified M. tuberculosis FBA, fluorescence read-out | inhibition, % at 1 µM | 360,000 tested, 2.3% active;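 note: 0% = vehicle and 100% = reference inhibitor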
Target sequence (P9WQA3 whole entry, looked up): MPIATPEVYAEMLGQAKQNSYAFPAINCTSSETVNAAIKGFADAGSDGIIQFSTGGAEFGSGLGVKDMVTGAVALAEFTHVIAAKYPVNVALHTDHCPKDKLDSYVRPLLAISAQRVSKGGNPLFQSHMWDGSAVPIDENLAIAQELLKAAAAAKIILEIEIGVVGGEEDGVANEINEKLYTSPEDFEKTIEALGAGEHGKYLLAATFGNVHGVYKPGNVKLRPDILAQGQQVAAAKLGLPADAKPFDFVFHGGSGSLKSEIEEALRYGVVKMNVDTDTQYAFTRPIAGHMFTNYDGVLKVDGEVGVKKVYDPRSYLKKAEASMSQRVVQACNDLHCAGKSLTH
SARS 3CLpro inh = SARS-CoV 3CLpro protease inhibitors, primary screen, biochemical, quenched FRET. inhibition, % at 6 µM. AID 1706, 2009. recombinant SARS-CoV 3CLpro, quenched FRET peptide cleavage. 290,000 tested, 0.14% active; in the data active = inhibition above about 12%
GDH-TPI counter-1 = GDH-TPI coupling enzyme inhibitors, primary screen, artefact control for M. tuberculosis FBA inhibitor project, biochemical, absorbance, full deck; GDH-TPI coupled enzyme counterscreen, NADH absorbance; AID 588335, 2011; inhibition, % at 4.8 µM; 360,000 tested, 1.2% active; in the data active = inhibition above about 30%;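 note: 0% = DMSO wells and 100% = wells lacking the enzyme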
Mtb BioA inh = M. tuberculosis BioA enzyme inhibitors, primary screen, biochemical, plate reader, single point, HTS; 7,8-diaminopelargonic acid synthase BioA (Mycobacterium tuberculosis); purified M. tuberculosis BioA enzyme; inhibition, % at 9.99 µM; 360,000 tested, 0.096% active; AID 602481, 2012; in the data active = inhibition above about 40%
FadD28 binding = inhibitors of FadD28 bisubstrate probe binding, primary screen, biochemical, fluorescence polarization, single point | Mycobacterium tuberculosis FadD28 fatty-acid-AMP ligase | 360,000 tested, 0.22% active | inhibition, % at 12.5 µM; in the data active = inhibition above about 8.5%, passing the limit was not always enough
Mtb FBA inh conf = M. tuberculosis aldolase blockers, biochemical, fluorescence, strain H37Rv, confirmation. AID 651616, 2012. inhibition, % at 1 µM. 5,600 tested, 78% active. shares compounds with Mtb FBA inh. purified M. tuberculosis FBA, fluorescence read-out;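 note: 0% = vehicle wells and 100% = reference inhibitor wells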
GDH-TPI counter-2 = GDH-TPI coupling enzyme inhibitors, artefact control for M. tuberculosis FBA inhibitor project, biochemical, fluorescence, high throughput; inhibition, % at 1 µM; 5,600 tested, 81% active; AID 652141, 2013; shares compounds with Mtb FBA inh; GDH-TPI coupled enzyme counterscreen; in the data active = inhibition above about 10%
Active calls of the source: *. Shown are actives, neighbours in structure and some others; about 3.1% of the full set was active somewhere. Cut-off read from the data, not from the text of the source, unless noted: active = inhibition above about 27%; inactive = the rest.

How did CC(C)C#Cc1cnc2c(c1)C(=O)N([C@@H](C)CO)C[C@H](C)[C@@H](CN(C)C(=O)CN1CCOCC1)O2 do in these assays?
Mtb BioA inh: -2

How did N#C/C(=C\c1cccc(Cl)c1)c1n[nH]c(Cn2cncn2)n1 do in these assays?
Mtb FBA inh: 39*; SARS 3CLpro inh: 7; GDH-TPI counter-1: 5; Mtb BioA inh: -3; FadD28 binding: -1; Mtb FBA inh conf: 57*; GDH-TPI counter-2: 43*

How did C[C@H]1CN([C@@H](C)CO)C(=O)c2cccc(NC(=O)Nc3ccccc3)c2O[C@@H]1CN(C)S(=O)(=O)c1ccc(Cl)cc1 do in these assays?
Mtb BioA inh: -2

What do the screens show for `C[C@H]1CN([C@@H](C)CO)C(=O)c2cc(NC(=O)Nc3cccc4ccccc34)ccc2O[C@H]1CN(C)C(=O)Nc1ccc(C(F)(F)F)cc1`?
Mtb BioA inh: -2

Results for CO[C@@H]1CN(C)C(=O)c2ccc(NC(=O)C3CCC3)cc2OC[C@@H](C)N(C(=O)NC(C)C)C[C@H]1C ?
Mtb BioA inh: 0

Results for COc1ccc(/C=N/NC(=O)c2cccc(Br)c2)cc1CN1CCOCC1 ?
Mtb FBA inh: -4; SARS 3CLpro inh: 8; GDH-TPI counter-1: 12; Mtb BioA inh: -2; FadD28 binding: -3

Results for O=C(NCCc1cn2ccccc2n1)C1CCCCC1 ?
Mtb FBA inh: 27*; SARS 3CLpro inh: 7; GDH-TPI counter-1: 4; Mtb BioA inh: 0; FadD28 binding: 1; Mtb FBA inh conf: 109*; GDH-TPI counter-2: 80*

Results for CCOC(=O)N1CCC(NC(=O)c2ccc3c(c2)N(Cc2ccc(F)cc2)CCS3)CC1 ?
Mtb FBA inh: 71*; SARS 3CLpro inh: -4; GDH-TPI counter-1: 5; Mtb BioA inh: -2; FadD28 binding: 0; Mtb FBA inh conf: 182*; GDH-TPI counter-2: 151*

Results for CCC(C)[C@H](NC(=O)C1CC(=O)N(c2ccc3c(c2)OCCO3)C1)C(=O)NC1CCCC1 (some centres not stated) ?
Mtb FBA inh: 2; SARS 3CLpro inh: -4; GDH-TPI counter-1: -11; Mtb BioA inh: 0; FadD28 binding: -5

Results for CCc1ccc2oc(-c3cccc(N)c3)nc2c1 ?
Mtb FBA inh: 63*; SARS 3CLpro inh: 5; GDH-TPI counter-1: 4; Mtb BioA inh: 0; FadD28 binding: -4; Mtb FBA inh conf: 127*; GDH-TPI counter-2: 104*

What do the screens show for `C[C@H](CO)N1C[C@H](C)[C@H](CN(C)C)Oc2ccc(NC(=O)Cc3cn(C)c4ccccc34)cc2C1=O`?
Mtb BioA inh: 1

What do the screens show for `CN1CCN(c2ccc(CNC(=O)C3(C)Cc4c(-c5ccc6c(c5)OCO6)ccnc4O3)cc2)CC1` (configuration not stated)?
Mtb FBA inh: 33*; GDH-TPI counter-1: -13; Mtb BioA inh: 0; FadD28 binding: -4; Mtb FBA inh conf: 121*; GDH-TPI counter-2: 103*

What do the screens show for `CC(=O)Nc1c(-c2ccc3ccccc3c2)nc2ccccn12`?
Mtb FBA inh: 59*; SARS 3CLpro inh: -5; GDH-TPI counter-1: 13; Mtb BioA inh: 0; FadD28 binding: -2; Mtb FBA inh conf: 41*; GDH-TPI counter-2: 30*

How did O=C1OCc2nc3cc4c(cc3c(-c3ccc(F)cc3)c21)OCO4 do in these assays?
Mtb FBA inh: 73*; SARS 3CLpro inh: 3; GDH-TPI counter-1: 13; Mtb BioA inh: -1; Mtb FBA inh conf: 101*; GDH-TPI counter-2: 86*

What do the screens show for `COc1ccc(-c2cn3cccnc3n2)cc1NC(=O)CC(C)C`?
Mtb FBA inh: 20; SARS 3CLpro inh: -1; GDH-TPI counter-1: 23; Mtb BioA inh: -1; FadD28 binding: -1

Results for CCOC(=O)C(C)Sc1nc(-c2cccs2)ccc1C#N (configuration not stated) ?
Mtb FBA inh: 41*; SARS 3CLpro inh: 4; GDH-TPI counter-1: 21; Mtb BioA inh: 3; FadD28 binding: -8; Mtb FBA inh conf: 2; GDH-TPI counter-2: 4
